Laboratory results: PubChem BioAssay AID1159580 (chemical genetic matrix, 2015)
In all, about 5,500 compounds went through this assay and about 2,000 (36%) were called active. Another 18% or so got no clear call; they are omitted. Cut-off read from the data, not from the text of the source: active = normalized growth mostly below about 0.91 (no sharp cut-off); inconclusive = no clear call, values can overlap the other calls; inactive = mostly above about 0.92. The list shows a part of the results.

Assay: chemical genetic growth profiling, strain panel (AID 1159580);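 note: tested at 20 µM; growth read once vehicle control cultures reached saturation at 30 °C; 1 = growth at the plate median or of vehicle wells; lower values mean less growth of the strain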
Settings: growth OD

Measured: normalized growth

Nc1c(Br)cc(Br)cc1CNC1CCC(O)CC1 (stereo not given)
inactive: S. cerevisiae deletion strains, locus YJR066W, strain TOR1, hits give low values 0.936 | S. cerevisiae deletion strains, locus YKL009W, strain mrt4, hits give low values 0.985 | S. cerevisiae deletion strains, locus YKL068W, hits give low values 0.997 | S. cerevisiae deletion strains, locus YKL085W, strain MDH1 (second series), hits give low values 1 | S. cerevisiae deletion strains, locus YKL085W, strain MDH1, hits give low values 1 | S. cerevisiae deletion strains, locus YKL160W, strain elf1, hits give low values 1 | S. cerevisiae deletion strains, locus YKL190W, strain CNB1, hits give low values 1.01 | S. cerevisiae deletion strains, locus YKR001C, strain vps1, hits give low values 0.994 | S. cerevisiae deletion strains, locus YKR026C, strain gcn3, hits give low values 1.01 | S. cerevisiae deletion strains, locus YKR091W, strain srl3, hits give low values 1.02 | S. cerevisiae deletion strains, locus YLL001W, strain dnm1, hits give low values 1.02 | S. cerevisiae deletion strains, locus YLL026W, hits give low values 1.01 | S. cerevisiae deletion strains, locus YLL041C, strain sdh2, hits give low values 0.993 | S. cerevisiae deletion strains, locus YLR027C, strain aat2, hits give low values 0.997 | S. cerevisiae deletion strains, locus YLR039C, strain RIC1, hits give low values 1.03 | S. cerevisiae deletion strains, locus YLR058C, strain SHM2, hits give low values 1 | S. cerevisiae deletion strains, locus YLR102C, strain apc9, hits give low values 1.01 | S. cerevisiae deletion strains, locus YLR113W, strain HOG1, hits give low values 1.07 | S. cerevisiae deletion strains, locus YLR221C, strain rsa3, hits give low values 1.01 | S. cerevisiae deletion strains, locus YLR258W, strain gsy2, hits give low values 1 | S. cerevisiae deletion strains, locus YLR262C, strain YPT6 (second series), hits give low values 0.974 | S. cerevisiae deletion strains, locus YLR262C, strain YPT6, hits give low values 1.04 | S. cerevisiae deletion strains, locus YLR268W, strain sec22, hits give low values 0.982 | S. cerevisiae deletion strains, locus YLR320W, strain mms22, hits give low values 1.03 | S. cerevisiae deletion strains, locus YLR330W, strain CHS5, hits give low values 1.01 | S. cerevisiae deletion strains, locus YLR342W, strain FKS1 (second series), hits give low values 1.01 | S. cerevisiae deletion strains, locus YLR342W, strain FKS1, hits give low values 1.02 | S. cerevisiae deletion strains, locus YLR357W, strain rsc2, hits give low values 1.03 | S. cerevisiae deletion strains, locus YLR370C, strain arc18, hits give low values 0.997 | S. cerevisiae deletion strains, locus YLR371W, strain rom2, hits give low values 1.01 | S. cerevisiae deletion strains, locus YLR384C, strain iki3, hits give low values 1.01 | S. cerevisiae deletion strains, locus YLR418C, strain cdc73, hits give low values 0.949 | S. cerevisiae deletion strains, locus YML016C, strain PPZ1, hits give low values 1 | S. cerevisiae deletion strains, locus YML032C, strain rad52, hits give low values 0.996 | S. cerevisiae deletion strains, locus YML120C, strain ndi1, hits give low values 1.05 | S. cerevisiae deletion strains, locus YML124C, strain tub3, hits give low values 0.996 | S. cerevisiae deletion strains, locus YMR058W, strain fet3, hits give low values 1.02 | S. cerevisiae deletion strains, locus YMR078C, strain ctf18, hits give low values 1.01 | S. cerevisiae deletion strains, locus YMR125W, strain sto1, hits give low values 1.01 | S. cerevisiae deletion strains, locus YMR129W, hits give low values 1.02 | S. cerevisiae deletion strains, locus YMR205C, strain PFK2, hits give low values 1 | S. cerevisiae deletion strains, locus YMR223W, strain ubp8, hits give low values 0.991 | S. cerevisiae deletion strains, locus YMR231W, strain pep5, hits give low values 1.02 | S. cerevisiae deletion strains, locus YMR307W, strain GAS1, hits give low values 1.12 | S. cerevisiae deletion strains, locus YNL067W, strain RPL9B, hits give low values 0.994 | S. cerevisiae deletion strains, locus YNL071W, strain lat1, hits give low values 1.01 | S. cerevisiae deletion strains, locus YNL128W, strain TEP1, hits give low values 1.02 | S. cerevisiae deletion strains, locus YNL153C, strain GIM3, hits give low values 0.99 | S. cerevisiae deletion strains, locus YNL183C, strain NPR1, hits give low values 0.981 | S. cerevisiae deletion strains, locus YNL209W, strain ssb2, hits give low values 1 | S. cerevisiae deletion strains, locus YNL233W, strain BNI4, hits give low values 0.991 | S. cerevisiae deletion strains, locus YNL248C, strain rpa49, hits give low values 1 | S. cerevisiae deletion strains, locus YNL250W, strain rad50, hits give low values 0.994 | S. cerevisiae deletion strains, locus YNL271C, strain bni1, hits give low values 1 | S. cerevisiae deletion strains, locus YNL298W, strain CLA4, hits give low values 1.03 | S. cerevisiae deletion strains, locus YNL307C, strain MCK1, hits give low values 1.01 | S. cerevisiae deletion strains, locus YNL322C, strain KRE1 (second series), hits give low values 1.02 | S. cerevisiae deletion strains, locus YNL322C, strain KRE1, hits give low values 1 | S. cerevisiae deletion strains, locus YNR049C, strain mso1, hits give low values 0.987 | S. cerevisiae deletion strains, locus YNR052C, strain pop2, hits give low values 1 | S. cerevisiae deletion strains, locus YOL006C, strain TOP1, hits give low values 0.95 | S. cerevisiae deletion strains, locus YOL012C, strain htz1 0.731 | S. cerevisiae deletion strains, locus YOL147C, strain pex11, hits give low values 0.998 | S. cerevisiae deletion strains, locus YOR001W, strain rrp6, hits give low values 0.996 | S. cerevisiae deletion strains, locus YOR061W, strain CKA2, hits give low values 1.01 | S. cerevisiae deletion strains, locus YOR069W, strain VPS5, hits give low values 1 | S. cerevisiae deletion strains, locus YOR070C, strain gyp1, hits give low values 1 | S. cerevisiae deletion strains, locus YOR080W, strain dia2, hits give low values 1.02 | S. cerevisiae deletion strains, locus YOR083W, strain WHI5, hits give low values 0.997 | S. cerevisiae deletion strains, locus YOR106W, strain vam3, hits give low values 1.02 | S. cerevisiae deletion strains, locus YOR136W, strain idh2, hits give low values 0.995 | S. cerevisiae deletion strains, locus YOR144C, strain elg1, hits give low values 0.994 | S. cerevisiae deletion strains, locus YOR184W, strain ser1, hits give low values 0.992 | S. cerevisiae deletion strains, locus YOR231W, strain MKK1, hits give low values 1.06 | S. cerevisiae deletion strains, locus YOR265W, strain rbl2, hits give low values 1.01 | S. cerevisiae deletion strains, locus YOR270C, strain vph1, hits give low values 1.01 | S. cerevisiae deletion strains, locus YOR290C, strain snf2, hits give low values 0.984 | S. cerevisiae deletion strains, locus YOR316C, strain cot1, hits give low values 1 | S. cerevisiae deletion strains, locus YPL051W, strain arl3, hits give low values 1.01 | S. cerevisiae deletion strains, locus YPL055C, strain LGE1, hits give low values 0.978 | S. cerevisiae deletion strains, locus YPL078C, strain atp4, hits give low values 0.999 | S. cerevisiae deletion strains, locus YPL106C, strain sse1, hits give low values 1.03 | S. cerevisiae deletion strains, locus YPL240C, strain hsp82, hits give low values 1.01 | S. cerevisiae deletion strains, locus YPL256C, strain CLN2, hits give low values 1.06 | S. cerevisiae deletion strains, locus YPR119W, strain clb2, hits give low values 1 | S. cerevisiae deletion strains, locus YPR141C, strain kar3, hits give low values 0.99 | S. cerevisiae deletion strains, locus YPR163C, strain tif3, hits give low values 1 | S. cerevisiae deletion strains, locus YPR167C, strain met16, hits give low values 0.998 | S. cerevisiae deletion strains, strain wtn01, hits give low values 1 | S. cerevisiae strains, strain wild type, hits give low values 1.01
